These results are taken from PubChem BioAssay (Tox21).

Results filed as inconclusive are left out. Entries that show only a call come without a potency. Active and inactive are the calls of the source. Unless noted, calls follow the shape of the full dose curve.

Tested on in one experiment: not listed separately
Kind of experiment: qHTS assay to identify small molecule agonists of the TGF-beta/Smad signaling pathway (AID 1346859; active = well fitted activation curve with a large enough effect in the signal ratio in the repeat runs, not every such curve was filed as active; the % refers to the signal ratio). Conditions: SBE-bla HEK293T, TGF-beta/Smad beta-lactamase reporter, 5 h; series mostly up to 76.8 µM. The method, boiled down: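 Dual-wavelength fluorescence (460/530 nm emission) quantified beta-lactamase expression under the Smad binding element in HEK 293T cells following 5 hr compound treatment at 37 C.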
A general note: Quantitative high-throughput screening tests each substance at several concentrations.
As for `CCOCCOC(C)=O`, the outcome was inactive.
Still for that read-out and setting: under `CC1CCC(C(C)C)C(OC(=O)c2ccccc2N)C1` (stereo unspecified) stands “inactive”.
On the same count and under the same terms, under `Oc1cc(Cl)c(Cl)c(Cl)c1` stands “inactive”; under `Oc1ccc(C2(c3ccc(O)cc3)c3ccccc3-c3ccccc32)cc1`, “inactive”.
Same read-out and setting: under `Oc1ccc(C2(c3ccc(O)cc3)CCCCC2)cc1` stands “inactive”; under `Nc1ccc(Cl)cc1C(=O)c1ccccc1`, “inactive”.
On to `CC(=O)OC1(c2ccccc2)CCN(CCc2ccccc2)CC1`, for which the result was inactive.
Consider `Oc1ccc(C(=C(Cl)Cl)c2ccc(O)cc2)cc1`, for which the outcome was inactive.
For `O=c1[nH]c2ccccc2n1CCCN1CCC(n2c(=O)[nH]c3cc(Cl)ccc32)CC1`, the result was inactive.
Still for that read-out and setting: under `CC[C@H]1C[C@@H]2C[C@H]3c4[nH]c5ccc(OC)cc5c4CCN(C2)[C@@H]13` stands “inactive”; under `CCc1nn(C)c(C(=O)NCc2ccc(C(C)(C)C)cc2)c1Cl`, “inactive”; under `Nc1ccc(Cc2ccc(N)c(Cl)c2)cc1Cl`, “inactive”.
Still for that read-out and setting: under `ClC1=C(Cl)C2(Cl)C3C(Cl)C(Cl)CC3C1(Cl)C2(Cl)Cl` (stereo unspecified) stands “inactive”; under `CCCOCC(=Nc1ccc(Cl)cc1C(F)(F)F)n1ccnc1`, “inactive”.
The same measure, in the same setting: the value for `CC(C)(C)C(O)/C(=C\c1ccc(Cl)cc1Cl)n1cncn1` (stereo unspecified) was “inactive”; that for `Clc1ccc(CSC(Cn2ccnc2)c2ccc(Cl)cc2Cl)cc1` (stereo unspecified) was “inactive”; that for `Clc1ccc(CO/N=C(\Cn2ccnc2)c2ccc(Cl)cc2Cl)c(Cl)c1` was “inactive”.
On to `O=C(CCl)C(Cl)Cl`, for which the call was inactive.
As to `C=CCC1=C(C)C(OC(=O)C2C(C=C(C)C)C2(C)C)CC1=O` (stereo unspecified), the molecule was classed as inactive.
The same measure, in the same setting: under `CCCCCCCCc1ccc(O)cc1` stands “inactive”.
For `N#CCCC(Br)(C#N)CBr` (stereo unspecified), the molecule was called inactive.

In the next experiment the target is Thyrotropin-releasing hormone receptor (Homo sapiens) (UniProt P34981). Kind of experiment: qHTS assay to identify small molecule antagonists of the thyrotropin-releasing hormone receptor (TRHR) signaling pathway (AID 1346877; active = well fitted inhibition curve with a large enough effect in the repeat runs, not every such curve was filed as active). The settings on record: TRHR-HEK293, TRH-induced calcium fluorescence, antagonist mode; series mostly up to 51.3 µM. In outline: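 Screening used HEK293 cells engineered with TRHR, with a brief 5 min room-temperature compound exposure preceding addition of TRH to 1 nM. The read-out was kinetic calcium-dye fluorescence, concentration-response from 15 doses in triplicate.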
Chain of Thyrotropin-releasing hormone receptor (Homo sapiens) (P34981 whole entry, looked up): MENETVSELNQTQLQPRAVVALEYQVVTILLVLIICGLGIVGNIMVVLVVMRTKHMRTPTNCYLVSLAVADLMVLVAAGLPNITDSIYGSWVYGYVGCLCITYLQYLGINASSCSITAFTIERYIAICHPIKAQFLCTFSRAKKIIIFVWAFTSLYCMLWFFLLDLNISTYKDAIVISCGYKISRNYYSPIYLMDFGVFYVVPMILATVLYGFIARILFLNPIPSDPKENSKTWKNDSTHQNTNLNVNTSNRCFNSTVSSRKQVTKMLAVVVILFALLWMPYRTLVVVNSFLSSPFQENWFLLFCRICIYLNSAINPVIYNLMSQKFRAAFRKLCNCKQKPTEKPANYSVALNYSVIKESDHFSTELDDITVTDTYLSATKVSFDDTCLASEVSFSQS
Turning to `NC(=O)CCl`, the Potency entry is “inactive”.
On the same count and under the same terms, under `CCOCCOC(C)=O` stands “inactive”; under `CC1CCC(C(C)C)C(OC(=O)c2ccccc2N)C1` (stereo unspecified), “inactive”.
On the same count and under the same terms, the value for `O=[N+]([O-])c1c2ccccc2cc2ccccc12` was “inactive”; that for `N#CSCSC#N` was “inactive”; that for `Oc1cc(Cl)c(Cl)c(Cl)c1` was “inactive”.
With `Oc1ccc(C2(c3ccc(O)cc3)c3ccccc3-c3ccccc32)cc1`, the Potency result is “inactive”.
Still for that read-out and setting: the value for `O=C(Nc1ccc2[nH]ccc2c1)c1cc2cc(F)ccc2n1Cc1cccc(F)c1` was “inactive”.
Still for that read-out and setting: the value for `COc1cc(C=O)cc2c1[C@H](COC(N)=O)[C@]1(OC(C)=O)ON2C[C@H]2[C@@H]1N2C(C)=O` was “inactive”; that for `O=c1c(C2CC(c3ccc(-c4ccc(Br)cc4)cc3)Cc3ccccc32)c(O)sc2ccccc12` (stereo unspecified) was “inactive”.
Same read-out and setting: the value for `CC[C@H](C)[C@H]1O[C@]2(C=C[C@@H]1C)C[C@@H]1C[C@@H](C/C=C(\C)[C@@H](O[C@H]3C[C@H](OC)[C@@H](O[C@H]4C[C@H](OC)[C@@H](O)[C@H](C)O4)[C@H](C)O3)[C@@H](C)/C=C/C=C3\CO[C@@H]4[C@H](O)C(C)=C[C@@H](C(=O)O1)[C@]34O)O2` was “inactive”; that for `CC(=O)OC1(c2ccccc2)CCN(CCc2ccccc2)CC1` was “inactive”.
Take `N#Cc1c(-c2ccc(Cl)cc2)[nH]c(C(F)(F)F)c1Br`: the Potency result is “inactive”.
`CC[C@H]1C[C@@H]2C[C@H]3c4[nH]c5ccc(OC)cc5c4CCN(C2)[C@@H]13`: the Potency result is “inactive”.
With `Nc1ccc(Cc2ccc(N)c(Cl)c2)cc1Cl`, the Potency result is “inactive”.
`CCN(CC)c1c([N+](=O)[O-])cc(C(F)(F)F)c(N)c1[N+](=O)[O-]`: the Potency entry is “inactive”.
Same read-out and setting: under `ClC1=C(Cl)C2(Cl)C3C(Cl)C(Cl)CC3C1(Cl)C2(Cl)Cl` (stereo unspecified) stands “inactive”; under `CCCOCC(=Nc1ccc(Cl)cc1C(F)(F)F)n1ccnc1`, “inactive”; under `Clc1ccc(CSC(Cn2ccnc2)c2ccc(Cl)cc2Cl)cc1` (stereo unspecified), “inactive”.
For `Clc1ccc(CO/N=C(\Cn2ccnc2)c2ccc(Cl)cc2Cl)c(Cl)c1`, the Potency entry is “inactive”.
`O=C(CCl)C(Cl)Cl`: the Potency result is “inactive”.
With `C=CCC1=C(C)C(OC(=O)C2C(C=C(C)C)C2(C)C)CC1=O` (stereo unspecified), the Potency entry is “inactive”.
Still for that read-out and setting: under `O=[N+]([O-])c1cc([N+](=O)[O-])c2ccccc2c1` stands “inactive”.

The target is the same in the next experiment. Description: qHTS assay to identify small molecule agonists of the thyrotropin-releasing hormone receptor (TRHR) signaling pathway (AID 1346891).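 Also: HEK293 cells expressing TRHR with calcium dye readout.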 The settings on record: TRHR-HEK293 calcium fluorescence, agonist mode; series mostly up to 57.6 µM. The method, boiled down: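 Kinetic fluorescence (3 min, 1 s intervals) reported intracellular calcium after compound transfer onto TRHR-Hek293 cells pre-loaded with dye for 2 h at 37 °C.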
As for `NC(=O)CCl`, the Potency result was “inactive”.
For `CCOCCOC(C)=O`, the Potency entry is “inactive”.
On to `CC1CCC(C(C)C)C(OC(=O)c2ccccc2N)C1` (stereo unspecified), for which the Potency entry was “inactive”.
For `O=[N+]([O-])c1c2ccccc2cc2ccccc12`, the Potency entry is “inactive”.
Still for that read-out and setting: the value for `N#CSCSC#N` was “inactive”.
Same read-out and setting: under `Oc1cc(Cl)c(Cl)c(Cl)c1` stands “inactive”; under `Oc1ccc(C2(c3ccc(O)cc3)c3ccccc3-c3ccccc32)cc1`, “inactive”.
In the case of `O=C(Nc1ccc2[nH]ccc2c1)c1cc2cc(F)ccc2n1Cc1cccc(F)c1`, the Potency result was “inactive”.
Same read-out and setting: the value for `Oc1ccc(C2(c3ccc(O)cc3)CCCCC2)cc1` was “inactive”; that for `COc1cc(C=O)cc2c1[C@H](COC(N)=O)[C@]1(OC(C)=O)ON2C[C@H]2[C@@H]1N2C(C)=O` was “inactive”.
The same measure, in the same setting: under `CC(C)C1CCC(Cc2ccc(Cl)cc2)C1(O)Cn1cncn1` (stereo unspecified) stands “inactive”; under `CS(=O)(=O)c1ccc(C(=O)C2C(=O)CCCC2=O)c([N+](=O)[O-])c1`, “inactive”.
On the same count and under the same terms, the value for `O=c1c(C2CC(c3ccc(-c4ccc(Br)cc4)cc3)Cc3ccccc32)c(O)sc2ccccc12` (stereo unspecified) was “inactive”; that for `CC[C@H](C)[C@H]1O[C@]2(C=C[C@@H]1C)C[C@@H]1C[C@@H](C/C=C(\C)[C@@H](O[C@H]3C[C@H](OC)[C@@H](O[C@H]4C[C@H](OC)[C@@H](O)[C@H](C)O4)[C@H](C)O3)[C@@H](C)/C=C/C=C3\CO[C@@H]4[C@H](O)C(C)=C[C@@H](C(=O)O1)[C@]34O)O2` was “inactive”.
Take `CC(=O)OC1(c2ccccc2)CCN(CCc2ccccc2)CC1`: the Potency result was “inactive”.
Turning to `N#Cc1c(-c2ccc(Cl)cc2)[nH]c(C(F)(F)F)c1Br`, the Potency result is “inactive”.
Same read-out and setting: the value for `CC[C@H]1C[C@@H]2C[C@H]3c4[nH]c5ccc(OC)cc5c4CCN(C2)[C@@H]13` was “inactive”; that for `CCc1nn(C)c(C(=O)NCc2ccc(C(C)(C)C)cc2)c1Cl` was “inactive”.
Same read-out and setting: under `Nc1ccc(Cc2ccc(N)c(Cl)c2)cc1Cl` stands “inactive”.
The same measure, in the same setting: under `CCN(CC)c1c([N+](=O)[O-])cc(C(F)(F)F)c(N)c1[N+](=O)[O-]` stands “inactive”; under `ClC1=C(Cl)C2(Cl)C3C(Cl)C(Cl)CC3C1(Cl)C2(Cl)Cl` (stereo unspecified), “inactive”; under `CCCOCC(=Nc1ccc(Cl)cc1C(F)(F)F)n1ccnc1`, “inactive”.
Consider `Clc1ccc(CSC(Cn2ccnc2)c2ccc(Cl)cc2Cl)cc1` (stereo unspecified), for which the Potency entry was “inactive”.
Still for that read-out and setting: under `Clc1ccc(CO/N=C(\Cn2ccnc2)c2ccc(Cl)cc2Cl)c(Cl)c1` stands “inactive”; under `O=C(CCl)C(Cl)Cl`, “inactive”; under `O=[N+]([O-])c1cc([N+](=O)[O-])c2ccccc2c1`, “inactive”.
For the molecule `N#CCCC(Br)(C#N)CBr` (stereo unspecified), the Potency entry was “inactive”.
